Screening results: PubChem, several laboratories
Shown are actives, neighbours in structure and some others; about 4.1% of the full set was active somewhere.
Shn3 inh set2 = reduces Shn3 3'UTR luciferase signal in osteoblasts; inhibition, % at 12.5 µM; hit rate 0.52% among 360,000; Clone20 osteoblast Shn3 3'UTR firefly luciferase, 24 h;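 active means mean inhibition of at least 75% with every replicate also reaching 75%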;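 further: 0% = median of neutral control wells and 100% = pilot-screen positive control compound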
Peg3 promoter = reduces Peg3 promoter-driven luciferase expression in HeLa; hit rate 1.7% among 360,000; AID 588405; inhibition, % at 20 µM; HeLa PEG-Prom luciferase reporter, luminescence, overnight;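 active means inhibition of at least 50% at 20 µM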
TWEAK-Fn14 inh = TWEAK-Fn14 signaling inhibition; TWEAK-stimulated Fn14 reporter cells, luciferase luminescence, 8 h; inhibition, % at 10 µM; hit rate 2% among 360,000; in the data active means inhibition above about 50%
TROY NFkB inh = inhibitors of TROY-dependent NF-kB signaling. inhibition, % at 10 µM. Q293 LMP1-TROYcd NF-kB luciferase reporter, 4 h. hit rate 0.98% among 360,000. AID 1347056;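 active means compounds whose plate-normalised and pattern-corrected inhibition of the luciferase reporter signal at the single screening dose is 50% or more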
TRPM1 prom inh = MITF TRPM1 promoter inhibition in SK-MEL-5 cells; hit rate 0.83% among 330,000; SK-MEL-5 TRPM1 promoter luciferase, 24 h; AID 488899; inhibition, % at 12.5 µM;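 active means mean inhibition across replicates of 60% or more, whatever share of single replicates reaches that level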
EBV LMP1 NFkB = reduces LMP1-driven NF-kappaB luciferase signal; LMP1-induced NF-kappaB luciferase reporter cells, luminescence; inhibition, % at 12.5 µM; hit rate 0.69% among 350,000; AID 504558; in the data active means inhibition above about 41%;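 further: 0% = neutral control wells and 100% = reference inhibitor control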
Numbers without * were called inactive; . = not tested or not shown.

SMILES | Shn3 inh set2 | Peg3 promoter | TWEAK-Fn14 inh | TROY NFkB inh | TRPM1 prom inh | EBV LMP1 NFkB
Cc1[nH]nc2c1-c1nc3ccccc3nc1C(C)(C)C2 | 88.6* | 22.4 | 45.5 | 32.9 | 41.5 | -31.5
O=C(O)c1ccc(/C=N/Nc2ncc(C(F)(F)F)cc2Cl)cc1 | -13.7 | -37.1 | -17.8 | -34.2 | -6.1 | -2.8
Cc1cc(Br)ccc1NC(=O)CN(C)C(=O)c1cc(S(=O)(=O)N(C)C)ccc1N1CCCC1 | 2.4 | 19.1 | 87.9* | -5.1 | 8.2 | 0.2
CCN=C1SC(CC(=O)NC2CCCCC2)C(=O)N1CC (stereo not drawn) | 1.6 | 13.8 | 3.3 | 6.2 | 8.9 | -3.0
OCCNc1nc(Cl)nc(NCc2ccco2)n1 | 1.1 | 10.5 | 20.2 | -15.9 | 4.5 | -6.3
CC(=O)c1cccc(NS(=O)(=O)c2ccc(N/C=C/C(=O)c3ccc(F)cc3)cc2)c1 | 73.3 | -2.4 | 88.8* | 41.4 | 17.7 | 14.8
COc1ccc(C2=NN(C(=O)COC(=O)c3ccc(S(C)(=O)=O)c([N+](=O)[O-])c3)C(c3ccco3)C2)cc1 (stereo not drawn) | 65.6 | 94.5* | 68.9* | 15.8 | 81.0* | -2.7
COC(=O)c1ccccc1NC(=O)c1noc2c1CCCC2 | -17.7 | -46.0 | -38.7 | -36.0 | 1.1 | -8.0
O=c1[nH]c2cc3c(cc2cc1CN(CCc1ccccc1)C(=S)NCCCN1CCOCC1)OCCO3 | -34.4 | 19.9 | -6.3 | 11.9 | -15.0 | -14.0
COc1ccccc1C(=O)NCCC(=O)Nc1ccncc1 | 4.0 | 5.1 | -2.1 | -20.0 | -4.3 | 15.6
CCCCC/C=C/C1=CC(=O)C[C@H](c2ccc(OC)c(OC)c2)C1 | 4.6 | -21.6 | 10.5 | -2.3 | -0.6 | 6.7
O=C(N/N=C/c1ccccc1)C1CCCN1C(=O)c1cc([N+](=O)[O-])cc([N+](=O)[O-])c1 (stereo not drawn) | 12.3 | 22.7 | 0.5 | 20.0 | 9.4 | 5.9
Nc1nc(Nc2ccc(Cl)cc2)nc2ccccc12 | 20.4 | -47.8 | 80.0* | 13.9 | 4.2 | 0.6
Cc1ccc(C)c(S(=O)(=O)N2CCN(C(=O)C3CCN(c4ncnc5sc(C)c(C)c45)CC3)CC2)c1 | 89.3* | 44.7 | 42.8 | 45.7 | 30.3 | 29.3
CCOC(=O)c1ccc(NC(=O)CSc2nc(N3CCOCC3)nc(N3CCOCC3)n2)cc1 | 15.6 | 23.2 | -34.6 | 8.5 | 24.0 | 65.7*
O=C1CC(SC(=NCc2ccc3c(c2)OCO3)Nc2ccccc2)C(=O)N1 (stereo not drawn) | -9.8 | -14.7 | 1.3 | -11.0 | -4.3 | 55.0*
O=C(Nc1ccccc1)c1cc(C2CCCN(C(=O)c3ccccc3)C2)on1 (stereo not drawn) | -37.4 | -181.0 | -7.3 | -57.7 | . | .
Cc1ccc([N+](=O)[O-])cc1NC(=S)NC(=O)c1c(Cl)cnn1C | 5.3 | 18.7 | 1.6 | 18.4 | 8.2 | 1.9
Cn1nnc2cc(C(=O)NC3CCCCC3)ccc21 | -19.6 | -43.2 | -19.1 | -34.0 | -12.9 | 59.0*
COc1ccc(CN2CCN(C3CCC3)CC2CCO)cc1C (stereo not drawn) | 1.0 | 8.8 | 7.0 | 13.6 | 2.4 | -4.6
O=C(Nc1cc(F)c(Br)cc1F)c1ccc(Cl)cc1 | -111.3 | -292.1 | -18.5 | -43.4 | -70.2 | -11.7
Cc1sc2ncnc(N3CCC(C(=O)N(C)CC(=O)Nc4ccccc4Cl)CC3)c2c1C | 3.8 | 48.9 | 32.3 | 24.6 | 3.9 | 12.4
COc1ccc(C(=O)NNC(=O)CSc2nnc(-c3ccc(O)cc3)n2C)cc1 | -29.9 | 18.0 | 27.1 | -33.2 | -4.9 | -5.6
CCOC(=O)c1ccc(N2C(=O)CC(Sc3nnc(C)s3)C2=O)cc1 (stereo not drawn) | 8.5 | 8.3 | 68.6* | . | -2.8 | 4.6
C/C(=N/NC(=O)c1cc(C(C)C)[nH]n1)c1cccs1 | -21.2 | -35.1 | 52.0* | -35.0 | -5.7 | 7.9
SMILES | Shn3 inh set2 | Peg3 promoter | TWEAK-Fn14 inh | TROY NFkB inh | TRPM1 prom inh | EBV LMP1 NFkB
COc1ccc(OC)c(CN2CCN(C(=O)[C@@H](NC(=O)c3cccc(C)c3)C(C)C)CC2)c1 | -15.9 | 3.8 | 8.1 | -8.1 | 5.8 | 1.8
CCN(CC)S(=O)(=O)c1ccc(-c2nnc(SCC(=O)N3CCc4ccccc43)o2)cc1 | 41.1 | 52.2* | -13.0 | -20.4 | 24.2 | -41.0
Cc1ccc(Cl)cc1NC(=O)CC(O)(C(F)(F)F)C(F)(F)F | 29.1 | 40.8 | 31.0 | 53.5* | 4.0 | 13.7
COCCN(Cc1nc(-c2ccc(-c3ccccc3)cc2)oc1C)C(C)C | -10.7 | -134.1 | 77.8* | -25.1 | -32.1 | -49.1
CC1CCc2c(sc3nc(C(C)(C)C)nc(N4CCN(C(=O)CCl)CC4)c23)C1 (stereo not drawn) | 24.2 | 56.2* | 2.0 | 0.5 | 16.8 | -16.5
Cc1csc(=Nc2c(C)n(C)n(-c3ccccc3)c2=O)n1Cc1ccccc1 | 6.8 | 2.9 | 1.0 | 0.6 | 3.1 | -5.5
COc1cc(/C=C/CN2CCC(C(=O)NC(c3ccc(F)cc3)c3ccc4ccccc4n3)CC2)ccc1OC(C)=O (stereo not drawn) | 0.4 | 91.0* | -18.9 | -14.4 | . | .
CC(C)COC(=O)c1ccc2c(c1O)C(=O)c1ccccc1C2=O | 4.4 | -224.7 | 70.8* | 28.9 | 4.9 | -40.2
COc1ccc(NC(=O)N2CCCc3ccccc32)cc1 | 0.0 | -52.4 | 16.9 | -27.0 | -20.4 | -12.8
Cc1ccc(Cc2c(C3CCCCC3)nc3c4ccccc4ccn23)cc1 | -34.8 | -138.3 | 59.7* | 68.9* | . | .
O=C(COc1ccc2ccccc2c1)NCCNC(=O)COc1ccc2ccccc2c1 | 7.8 | 13.0 | -13.3 | -4.4 | 13.9 | 53.7*
CC(C)(O)C#Cc1ccc(N2C(c3ccsc3)=Cc3ccc(F)cc3C2c2c[nH]c3ccc(C#N)cc23)cc1 (stereo not drawn) | . | . | -14.1 | -11.0 | . | .
Cc1cc(C)c(S(=O)(=O)N2CCCC(C(=O)NC3CC3)C2)c(C)c1 (stereo not drawn) | 5.8 | 3.9 | 4.5 | 3.4 | -8.0 | -2.3
COc1ccc2cc(C(=O)Nc3ccc(S(N)(=O)=O)cc3)sc(=O)c2c1OC | 0.2 | 78.8* | 4.7 | -8.5 | -6.1 | 5.8
Nc1ccc(-c2cc3ccccc3oc2=O)cc1 | 76.6 | 38.0 | 82.2* | 60.4* | 93.6* | 58.0*
Cc1ccc(Cn2ncc3c(N4CCN(Cc5ccc(Cl)cc5)CC4)ncnc32)cc1 | 23.6 | 15.0 | 56.1* | 25.6 | 25.8 | 5.7
Cc1cc(NC(=O)c2ccccc2C)n(-c2cccc(F)c2)n1 | -10.1 | -1.9 | -43.0 | 2.1 | 0.4 | -12.0
Cn1nc(C(F)(F)F)c2cc(C(=O)Nc3ccc(F)c(Cl)c3)sc21 | 11.0 | 44.0 | 0.7 | 60.9* | -3.8 | 19.9
Cc1cc(C)n(-c2nc(SCCN(C)C)c3c4c(sc3n2)COC(C)(C)C4)n1 | 5.3 | 53.9* | -39.0 | 9.8 | -0.1 | -15.7
Cc1ccnc(NC(=O)c2cc(S(=O)(=O)NCc3ccccc3)ccc2C)c1 | -4.7 | 8.4 | -9.3 | 8.3 | 11.4 | -0.9
CCN1CCN(C(=O)c2cc(COc3ccc4ncccc4c3)on2)CC1 | 54.2 | 39.2 | 12.2 | 8.5 | 6.7 | 19.3
Cn1nc(C(F)(F)F)c2cc(C(=O)Nc3ccc(C(F)(F)F)cc3)sc21 | 64.7 | 18.7 | 40.6 | 51.2* | -7.9 | 14.3
O=C(CSc1nc2ncccc2[nH]1)c1ccc2c(c1)OCO2 | -11.5 | -108.1 | -16.3 | -59.9 | . | .
Nc1cc2ccncc2c2ccccc12 | 10.4 | -4.8 | 82.7* | 56.7* | -5.9 | 55.8*
CC1CCCN(CCCNC(=O)c2cc3c(s2)-c2ccccc2OC3)C1 (stereo not drawn) | -10.2 | 75.3* | -31.0 | -28.4 | 29.6 | -9.0
CSc1nnc(NC(=O)c2ccco2)s1 | -46.9 | -27.6 | 7.2 | -45.0 | -17.1 | -3.6
